The record followed here is publication PMC7862700, “An all-to-all approach to the identification of sequence-specific readers for epigenetic DNA modifications on cytosine”.

What all share (assay): DAPPL (digital affinity profiling via proximity ligation, sequencing); 10 mM Tris-HCl pH 7.5, 50 mM NaCl, 1 mM DTT, 4% glycerol, room temperature, 30 min; GST-TFs on glutathione beads, 16-mer random dsDNA library, 0.1% formaldehyde crosslink after washing; high values mean tight binding
One assay has as its target T1, FEV (Homo sapiens, UniProt Q99581 1-238).
T1 sequence: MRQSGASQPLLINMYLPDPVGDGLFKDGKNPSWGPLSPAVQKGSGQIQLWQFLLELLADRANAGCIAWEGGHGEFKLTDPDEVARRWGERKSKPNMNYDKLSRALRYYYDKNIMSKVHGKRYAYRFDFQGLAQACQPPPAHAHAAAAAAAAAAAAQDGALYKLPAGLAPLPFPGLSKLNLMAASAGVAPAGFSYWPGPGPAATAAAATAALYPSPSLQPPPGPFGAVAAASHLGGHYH
Conditions: protein: recombinant; tags: N-terminal GST; dsDNA, one strand shown. In a few lines:
(§1)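 Pools of DNA-barcoded human transcription factors, expressed in yeast as GST fusions on glutathione beads and combined with a tag-only sample, were incubated with 200 nmole of a 16-mer random double-stranded DNA library. Incubation took 30 min at room temperature in Tris/NaCl/DTT/glycerol buffer and was followed by washing, 0.1% formaldehyde crosslinking, proximity ligation (BsaI/T4 ligase, 1 h, 37 °C), PCR amplification and sequencing on an Illumina NextSeq500. Binding signal is the ratio of a hexamer's read frequency for a factor to its frequency for the tag-only sample.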

Another assay has as its target ETV5 (Homo sapiens, UniProt P41161 1-510). Conditions: protein: recombinant; tags: N-terminal GST; dsDNA, one strand shown. In a few lines:
as §1

In another assay the target is HSF1 (Homo sapiens, UniProt Q00613 1-529). As to conditions: protein: recombinant; tags: N-terminal GST; chain copies: 3; dsDNA, one strand shown. In a few lines: as §1
Another assay deals with T2, SPIC (Homo sapiens, UniProt Q8N5J4 1-248).
T2 sequence: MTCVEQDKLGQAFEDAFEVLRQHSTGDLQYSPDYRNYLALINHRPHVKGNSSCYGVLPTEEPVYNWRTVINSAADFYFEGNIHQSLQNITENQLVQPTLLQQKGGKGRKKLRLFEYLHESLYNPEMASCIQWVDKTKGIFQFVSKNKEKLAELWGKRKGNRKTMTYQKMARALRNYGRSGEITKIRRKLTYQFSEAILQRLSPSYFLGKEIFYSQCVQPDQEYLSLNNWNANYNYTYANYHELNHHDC
Conditions: protein: recombinant; tags: N-terminal GST; dsDNA, one strand shown. The essentials:
as §1

The target in the next assay is ELF4 (Homo sapiens, UniProt Q99607 1-663). As to conditions: protein: recombinant; tags: N-terminal GST; dsDNA, one strand shown. The essentials:
as §1

The target of the next assay is T3, ELK4 (Homo sapiens, UniProt P28324-2 1-405).
T3 sequence: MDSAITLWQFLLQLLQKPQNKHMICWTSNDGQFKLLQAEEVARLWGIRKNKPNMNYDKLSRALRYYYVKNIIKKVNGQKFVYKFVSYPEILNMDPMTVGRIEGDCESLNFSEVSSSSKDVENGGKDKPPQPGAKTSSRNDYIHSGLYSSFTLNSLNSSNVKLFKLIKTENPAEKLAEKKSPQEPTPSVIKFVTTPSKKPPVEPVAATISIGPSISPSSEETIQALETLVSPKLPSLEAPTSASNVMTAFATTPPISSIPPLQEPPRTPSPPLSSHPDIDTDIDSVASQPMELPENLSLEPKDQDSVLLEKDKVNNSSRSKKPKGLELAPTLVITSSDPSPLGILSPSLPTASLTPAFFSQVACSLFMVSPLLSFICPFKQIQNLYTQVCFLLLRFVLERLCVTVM
As to conditions: protein: recombinant; tags: N-terminal GST; dsDNA, one strand shown. The essentials:
as §1

The next assay concerns the target T4, ETV2 (Homo sapiens, UniProt O00321 1-342).
T4 sequence: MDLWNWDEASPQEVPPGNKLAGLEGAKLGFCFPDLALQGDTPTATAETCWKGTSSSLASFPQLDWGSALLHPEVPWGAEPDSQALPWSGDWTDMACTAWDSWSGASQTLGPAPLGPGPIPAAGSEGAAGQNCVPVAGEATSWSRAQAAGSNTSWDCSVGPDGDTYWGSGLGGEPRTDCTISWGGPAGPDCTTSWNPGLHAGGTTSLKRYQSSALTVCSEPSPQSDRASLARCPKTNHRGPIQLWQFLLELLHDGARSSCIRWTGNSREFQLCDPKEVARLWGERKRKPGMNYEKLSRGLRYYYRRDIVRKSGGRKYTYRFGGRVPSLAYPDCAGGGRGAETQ
As to conditions: protein: recombinant; tags: N-terminal GST; dsDNA, one strand shown. The essentials: as §1

The target of another assay is T5, ELF3 (Homo sapiens, UniProt P78545 1-371).
T5 sequence: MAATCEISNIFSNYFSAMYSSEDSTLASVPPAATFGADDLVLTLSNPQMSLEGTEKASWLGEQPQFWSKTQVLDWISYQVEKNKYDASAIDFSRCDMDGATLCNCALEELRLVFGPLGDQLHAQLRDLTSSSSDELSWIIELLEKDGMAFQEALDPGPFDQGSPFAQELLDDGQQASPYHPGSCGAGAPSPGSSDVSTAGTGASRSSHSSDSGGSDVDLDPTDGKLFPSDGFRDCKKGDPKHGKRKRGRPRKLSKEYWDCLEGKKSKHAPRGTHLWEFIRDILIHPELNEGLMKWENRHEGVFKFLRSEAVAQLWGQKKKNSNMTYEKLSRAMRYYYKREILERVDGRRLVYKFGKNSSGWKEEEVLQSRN
Conditions: protein: recombinant; tags: N-terminal GST; dsDNA, one strand shown. The essentials:
as §1

For the next assay, the target named is CRX (Homo sapiens, UniProt O43186 1-299). Conditions: protein: recombinant; tags: N-terminal GST; dsDNA, one strand shown. In a few lines: as §1
A further assay addresses ETV1 (Homo sapiens, UniProt P50549 1-477). As to conditions: protein: recombinant; tags: N-terminal GST; dsDNA, one strand shown. The essentials: as §1
The next assay concerns the target T6, ERF (Homo sapiens, UniProt P50548 1-548).
T6 sequence: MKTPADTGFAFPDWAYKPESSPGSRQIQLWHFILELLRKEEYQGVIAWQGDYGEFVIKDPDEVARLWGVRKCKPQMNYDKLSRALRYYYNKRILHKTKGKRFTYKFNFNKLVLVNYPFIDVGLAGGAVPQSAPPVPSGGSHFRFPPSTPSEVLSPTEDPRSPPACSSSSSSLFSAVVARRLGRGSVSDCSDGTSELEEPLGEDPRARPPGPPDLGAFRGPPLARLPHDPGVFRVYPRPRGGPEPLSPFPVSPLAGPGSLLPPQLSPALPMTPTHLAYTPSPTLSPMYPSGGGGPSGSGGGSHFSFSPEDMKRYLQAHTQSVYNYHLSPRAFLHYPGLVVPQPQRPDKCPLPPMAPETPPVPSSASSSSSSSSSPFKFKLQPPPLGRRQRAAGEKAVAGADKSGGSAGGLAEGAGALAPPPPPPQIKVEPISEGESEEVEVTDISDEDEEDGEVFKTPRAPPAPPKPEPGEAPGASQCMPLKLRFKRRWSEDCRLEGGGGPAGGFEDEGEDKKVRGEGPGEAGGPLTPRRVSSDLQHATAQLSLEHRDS
Conditions: protein: recombinant; tags: N-terminal GST; dsDNA, one strand shown. In a few lines: as §1

A further assay has as its target T7, ETV3L (Homo sapiens, UniProt Q6ZN32 1-361).
T7 sequence: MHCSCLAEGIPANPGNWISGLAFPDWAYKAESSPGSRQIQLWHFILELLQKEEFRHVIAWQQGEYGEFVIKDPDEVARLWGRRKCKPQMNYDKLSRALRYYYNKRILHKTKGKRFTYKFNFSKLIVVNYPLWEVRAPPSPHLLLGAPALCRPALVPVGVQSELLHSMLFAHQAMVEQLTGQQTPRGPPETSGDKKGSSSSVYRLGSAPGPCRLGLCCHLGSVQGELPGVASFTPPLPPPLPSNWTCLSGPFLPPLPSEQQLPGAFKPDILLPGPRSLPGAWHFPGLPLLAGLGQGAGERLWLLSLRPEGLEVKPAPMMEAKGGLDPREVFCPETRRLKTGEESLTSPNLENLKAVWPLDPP
Conditions: protein: recombinant; tags: N-terminal GST; dsDNA, one strand shown. The essentials: as §1

In the next assay the target is T8, ETS2 (Homo sapiens, UniProt P15036 1-469).
T8 sequence: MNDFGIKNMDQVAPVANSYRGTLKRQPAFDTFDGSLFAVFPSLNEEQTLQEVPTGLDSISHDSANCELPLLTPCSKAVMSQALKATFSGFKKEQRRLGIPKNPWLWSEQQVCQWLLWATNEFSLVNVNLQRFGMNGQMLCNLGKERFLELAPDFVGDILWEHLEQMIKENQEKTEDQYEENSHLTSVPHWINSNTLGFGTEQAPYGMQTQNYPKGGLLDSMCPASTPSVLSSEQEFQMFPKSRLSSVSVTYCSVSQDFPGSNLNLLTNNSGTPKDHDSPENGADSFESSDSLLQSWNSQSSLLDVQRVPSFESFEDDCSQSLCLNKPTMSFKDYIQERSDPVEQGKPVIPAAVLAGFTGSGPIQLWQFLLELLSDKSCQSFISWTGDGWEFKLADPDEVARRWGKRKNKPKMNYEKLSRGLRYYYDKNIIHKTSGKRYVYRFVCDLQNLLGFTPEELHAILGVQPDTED
Conditions: protein: recombinant; tags: N-terminal GST; dsDNA, one strand shown. In a few lines:
as §1

The target in a further assay is T9, SPDEF (Homo sapiens, UniProt O95238 1-335).
T9 sequence: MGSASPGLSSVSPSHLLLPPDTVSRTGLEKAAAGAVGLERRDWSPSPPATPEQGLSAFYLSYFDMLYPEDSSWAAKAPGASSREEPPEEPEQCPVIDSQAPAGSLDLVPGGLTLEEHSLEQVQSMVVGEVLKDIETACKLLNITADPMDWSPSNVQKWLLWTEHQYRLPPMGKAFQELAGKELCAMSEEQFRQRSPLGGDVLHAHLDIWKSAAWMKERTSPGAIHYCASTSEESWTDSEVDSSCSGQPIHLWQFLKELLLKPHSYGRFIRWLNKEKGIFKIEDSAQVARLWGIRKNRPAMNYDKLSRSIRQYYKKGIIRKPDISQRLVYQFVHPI
As to conditions: protein: recombinant; tags: N-terminal GST; dsDNA, one strand shown. The essentials: as §1

For another assay, the target named is T10, ETV7 (Homo sapiens, UniProt Q9Y603 1-341).
T10 sequence: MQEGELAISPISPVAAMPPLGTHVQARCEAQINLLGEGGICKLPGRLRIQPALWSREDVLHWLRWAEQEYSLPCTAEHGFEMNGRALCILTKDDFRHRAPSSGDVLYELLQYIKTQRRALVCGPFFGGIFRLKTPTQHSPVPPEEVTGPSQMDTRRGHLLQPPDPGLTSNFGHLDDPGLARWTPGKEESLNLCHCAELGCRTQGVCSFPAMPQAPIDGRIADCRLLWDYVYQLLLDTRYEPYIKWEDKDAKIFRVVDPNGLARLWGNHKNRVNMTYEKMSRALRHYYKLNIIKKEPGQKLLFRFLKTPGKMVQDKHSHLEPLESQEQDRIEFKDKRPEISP
Conditions: protein: recombinant; tags: N-terminal GST; dsDNA, one strand shown. In a few lines:
as §1

A further assay addresses T11, ELF5 (Homo sapiens, UniProt Q9UKW6-2 1-255).
T11 sequence: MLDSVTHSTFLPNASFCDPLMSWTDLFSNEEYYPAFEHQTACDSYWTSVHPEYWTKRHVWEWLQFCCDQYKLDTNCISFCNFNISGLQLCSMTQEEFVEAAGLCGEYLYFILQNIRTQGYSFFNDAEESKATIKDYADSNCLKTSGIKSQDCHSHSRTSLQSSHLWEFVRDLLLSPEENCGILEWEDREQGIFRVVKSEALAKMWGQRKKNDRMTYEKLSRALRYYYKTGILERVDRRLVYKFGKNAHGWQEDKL
As to conditions: protein: recombinant; tags: N-terminal GST; dsDNA, one strand shown. The essentials: as §1

The next assay has as its target T12, ETV3 (Homo sapiens, UniProt P41162-2 1-143).
T12 sequence: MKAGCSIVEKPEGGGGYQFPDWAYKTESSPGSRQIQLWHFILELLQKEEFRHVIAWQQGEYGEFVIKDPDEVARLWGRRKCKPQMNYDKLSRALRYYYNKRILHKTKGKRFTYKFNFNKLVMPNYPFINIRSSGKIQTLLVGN
Conditions: protein: recombinant; tags: N-terminal GST; dsDNA, one strand shown. The essentials: as §1

The next assay addresses ETV6 (Homo sapiens, UniProt P41212 1-452). Conditions: protein: recombinant; tags: N-terminal GST; dsDNA, one strand shown. The essentials:
as §1

ETV5, sequence (P41161 whole entry): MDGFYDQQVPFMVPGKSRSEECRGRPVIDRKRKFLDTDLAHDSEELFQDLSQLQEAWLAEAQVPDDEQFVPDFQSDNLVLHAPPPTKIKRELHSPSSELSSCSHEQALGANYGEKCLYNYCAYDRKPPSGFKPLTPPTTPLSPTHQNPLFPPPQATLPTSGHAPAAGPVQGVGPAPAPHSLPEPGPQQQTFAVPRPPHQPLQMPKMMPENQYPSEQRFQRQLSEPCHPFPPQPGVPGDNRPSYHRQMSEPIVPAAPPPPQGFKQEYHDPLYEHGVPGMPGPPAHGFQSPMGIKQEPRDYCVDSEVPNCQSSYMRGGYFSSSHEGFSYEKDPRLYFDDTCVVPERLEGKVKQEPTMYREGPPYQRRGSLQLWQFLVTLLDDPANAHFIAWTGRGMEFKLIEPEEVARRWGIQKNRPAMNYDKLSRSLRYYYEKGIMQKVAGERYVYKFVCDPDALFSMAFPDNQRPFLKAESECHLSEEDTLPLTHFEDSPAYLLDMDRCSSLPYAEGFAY
HSF1, sequence (Q00613 whole entry): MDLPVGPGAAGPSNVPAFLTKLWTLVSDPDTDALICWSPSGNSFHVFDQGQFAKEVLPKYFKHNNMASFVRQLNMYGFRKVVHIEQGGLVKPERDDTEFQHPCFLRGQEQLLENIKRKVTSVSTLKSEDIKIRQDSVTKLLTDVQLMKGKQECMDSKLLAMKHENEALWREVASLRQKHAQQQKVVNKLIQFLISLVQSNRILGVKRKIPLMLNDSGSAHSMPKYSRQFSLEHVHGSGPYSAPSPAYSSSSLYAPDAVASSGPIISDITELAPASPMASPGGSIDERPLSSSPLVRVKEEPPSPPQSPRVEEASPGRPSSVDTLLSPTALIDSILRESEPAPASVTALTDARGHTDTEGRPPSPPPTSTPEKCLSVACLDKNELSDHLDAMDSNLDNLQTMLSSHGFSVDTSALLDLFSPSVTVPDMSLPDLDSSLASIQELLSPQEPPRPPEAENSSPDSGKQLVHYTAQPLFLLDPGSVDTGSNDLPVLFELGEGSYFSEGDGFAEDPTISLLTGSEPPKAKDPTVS
CRX, sequence (O43186 whole entry): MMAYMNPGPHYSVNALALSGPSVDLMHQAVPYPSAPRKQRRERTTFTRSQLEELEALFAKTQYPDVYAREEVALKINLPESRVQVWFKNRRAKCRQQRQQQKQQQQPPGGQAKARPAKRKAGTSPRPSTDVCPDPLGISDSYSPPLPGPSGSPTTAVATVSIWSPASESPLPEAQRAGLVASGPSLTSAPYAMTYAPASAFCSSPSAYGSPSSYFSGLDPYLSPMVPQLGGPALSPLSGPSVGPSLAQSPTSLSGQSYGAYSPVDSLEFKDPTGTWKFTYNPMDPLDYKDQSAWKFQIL
ETV1, sequence (P50549 whole entry): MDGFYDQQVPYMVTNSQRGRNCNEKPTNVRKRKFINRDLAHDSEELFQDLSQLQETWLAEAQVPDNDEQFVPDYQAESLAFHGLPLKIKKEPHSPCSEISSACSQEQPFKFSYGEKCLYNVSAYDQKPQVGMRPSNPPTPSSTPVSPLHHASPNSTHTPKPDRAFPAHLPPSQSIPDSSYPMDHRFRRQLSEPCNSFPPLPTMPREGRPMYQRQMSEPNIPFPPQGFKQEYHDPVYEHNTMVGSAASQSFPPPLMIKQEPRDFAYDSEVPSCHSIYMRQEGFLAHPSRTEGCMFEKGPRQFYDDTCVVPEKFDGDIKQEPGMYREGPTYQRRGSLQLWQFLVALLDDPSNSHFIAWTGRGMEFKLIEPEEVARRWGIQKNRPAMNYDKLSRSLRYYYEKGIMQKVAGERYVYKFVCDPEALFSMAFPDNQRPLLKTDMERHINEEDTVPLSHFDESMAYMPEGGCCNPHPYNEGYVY
ELF4, sequence (Q99607 whole entry): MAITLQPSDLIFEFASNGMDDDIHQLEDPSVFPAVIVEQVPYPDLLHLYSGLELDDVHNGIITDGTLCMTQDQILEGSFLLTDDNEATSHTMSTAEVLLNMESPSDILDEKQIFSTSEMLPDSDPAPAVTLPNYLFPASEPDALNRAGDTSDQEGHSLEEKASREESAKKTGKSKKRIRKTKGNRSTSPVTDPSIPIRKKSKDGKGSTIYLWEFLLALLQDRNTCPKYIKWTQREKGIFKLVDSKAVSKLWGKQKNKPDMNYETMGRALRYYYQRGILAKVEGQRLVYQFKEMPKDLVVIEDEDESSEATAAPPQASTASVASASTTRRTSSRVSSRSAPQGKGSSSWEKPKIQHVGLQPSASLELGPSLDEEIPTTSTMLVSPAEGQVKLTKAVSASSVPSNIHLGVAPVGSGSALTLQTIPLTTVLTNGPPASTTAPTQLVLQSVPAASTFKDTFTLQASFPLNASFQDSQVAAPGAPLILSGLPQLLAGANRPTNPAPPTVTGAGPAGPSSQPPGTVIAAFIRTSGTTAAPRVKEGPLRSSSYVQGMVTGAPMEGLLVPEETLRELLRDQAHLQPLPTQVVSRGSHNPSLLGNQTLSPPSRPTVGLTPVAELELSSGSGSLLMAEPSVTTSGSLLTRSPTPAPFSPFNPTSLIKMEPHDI
ETV6, sequence (P41212 whole entry): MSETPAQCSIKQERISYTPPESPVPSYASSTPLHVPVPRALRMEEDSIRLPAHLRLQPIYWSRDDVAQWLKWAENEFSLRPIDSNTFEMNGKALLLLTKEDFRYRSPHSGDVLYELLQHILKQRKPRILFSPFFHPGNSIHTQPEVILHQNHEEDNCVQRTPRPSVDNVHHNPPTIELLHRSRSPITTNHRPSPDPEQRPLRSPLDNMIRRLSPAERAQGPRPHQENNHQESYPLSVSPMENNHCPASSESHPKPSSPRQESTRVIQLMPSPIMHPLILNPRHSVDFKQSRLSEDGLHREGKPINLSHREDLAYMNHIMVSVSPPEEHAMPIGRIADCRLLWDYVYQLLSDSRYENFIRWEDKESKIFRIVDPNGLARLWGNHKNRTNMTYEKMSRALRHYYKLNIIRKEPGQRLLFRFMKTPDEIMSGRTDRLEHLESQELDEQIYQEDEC

With ATATCT, the binding signal was 1.15 fold enrichment (6-mer frequency, TF over GST control) with FEV; 1.1 fold enrichment (6-mer frequency, TF over GST control) with ETV5; 1.26 fold enrichment (6-mer frequency, TF over GST control) with HSF1; 1.1 fold enrichment (6-mer frequency, TF over GST control) with SPIC; 1.17 fold enrichment (6-mer frequency, TF over GST control) in the assay with ELF4; 1.2 fold enrichment (6-mer frequency, TF over GST control) with ELK4. Also, the binding signal in the assay with ETV2 is 1.3 fold enrichment (6-mer frequency, TF over GST control); with ELF3, 1.21 fold enrichment (6-mer frequency, TF over GST control); with CRX, 1.39 fold enrichment (6-mer frequency, TF over GST control); in the assay with ETV1 it was 1.16 fold enrichment (6-mer frequency, TF over GST control); with ERF, 1.23 fold enrichment (6-mer frequency, TF over GST control); with ETV3L it was 1.21 fold enrichment (6-mer frequency, TF over GST control). Moreover, the binding signal was 1.17 fold enrichment (6-mer frequency, TF over GST control) with ETS2; 1.22 fold enrichment (6-mer frequency, TF over GST control) with SPDEF; 1.2 fold enrichment (6-mer frequency, TF over GST control) with ETV7; 1.18 fold enrichment (6-mer frequency, TF over GST control) in the assay with ELF5; 1.19 fold enrichment (6-mer frequency, TF over GST control) with ETV3; 1.14 fold enrichment (6-mer frequency, TF over GST control) with ETV6.
